# The list is not random: actives were taken first. Their share in the collection is about 12%.
# Shiga toxin inh: Shiga toxin inhibition; Vero cells, Shiga toxin protein synthesis inhibition reporter; inhibition, % at 38.7 µM; 9.2% of 290,000 active; in the data active = inhibition mostly above about 28%, no sharp cut-off; inactive = mostly below about 43%; also: 0% is about no effect
# CHX counter: counter-screen hit for Shiga toxin inhibitors, cycloheximide | cell reporter, cycloheximide protein synthesis inhibition counterscreen | max response, % | 12% of 300,000 active | AID 2314; in the data active = max response mostly above about 13%, no sharp cut-off; inactive = mostly below about 14%; also: read at 38.3 µM for the half of the compounds with a filed dose; 0% is about no effect
# NS1 function inh: inhibitors of influenza NS1 protein function. Potency, µM (highest dose often 46.1 µM), inactives show at the top dose activity, positive = more growth. 0.4% of 270,000 active; also: potency is read from the fitted curve at half-maximal effect; actives are rising curves; nearly all actives have a fitted effect of over 50% in size
#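 In this qHTS, NS1 from influenza A is expressed in budding yeast, where it slows growth. Cells are switched from glucose to 2% galactose medium (pH 6.0, -URA), treated with compound, and growth recovery is read at OD600.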
# SARS PLpro yeast: inhibitors of SARS-CoV papain-like protease in yeast; Potency, µM (series often up to 32.9 µM), for the others: top-dose activity, positive = growth rescue, usual class: activators; S. cerevisiae expressing SARS-CoV PLpro, growth rescue; AID 485353; 0.19% of 330,000 active; also: potency is read from the fitted curve at half-maximal effect; 0% is about no effect; nearly all actives have a fitted effect of over 55% in size
# * marks the source's active call; other numbers are inactive results; i = inactive; ? = inconclusive; . = not tested or not shown; ! = repeats disagree. Unless noted, calls follow the shape of the full dose curve.
SMILES,Shiga toxin inh,CHX counter,NS1 function inh,SARS PLpro yeast
COc1ccc(C2CC(c3ccc(OC)c(OC)c3)=NN2S(C)(=O)=O)cc1 (stereo not given),88*,63*,-16%,1%
COc1ccc(CNC(=O)CCCn2nc(C)c([N+](=O)[O-])c2C)cc1OC,189*,47*,.,6%
Nc1nonc1C(=O)N/N=C\c1cc2c(cc1Cl)OCO2,42*,44*,6%,-7%
CC1(C)C2CCC1(CS(=O)(=O)Nc1ccc(S(=O)(=O)N3CCCCC3)cc1)C(=O)C2 (stereo not given),1,-1,0%,-10%
Cc1ccc(NC(=O)c2ccco2)c(NC(=O)C2CCCO2)c1 (stereo not given),-8,5,-4%,0%
CC(=O)Nc1ccc(Nc2nc(-c3cc4ccccc4oc3=O)cs2)cc1,69*,47*,10%,11%
Cc1nc(NC(=O)c2ccc(Br)o2)ccc1Br,63*,36*,-35%,-12%
Cc1ccc(NC(=O)c2cncc(Br)c2)c(O)c1,66*,35*,1%,0%
Cc1ccc2nc(C(O)C(O)c3nc4ccc(C)cc4[nH]3)[nH]c2c1 (stereo not given),122*,46*,-11%,12%
CCOc1cc(-c2noc(-c3cccnc3)n2)ccc1OC,-8,1,-5%,-3%
O=C(CNC(=O)c1ccccc1C(=O)O)c1ccccc1,62*,49*,-6%,12%
CC(=O)OCC(NC(=O)C(C)NC(=O)OC(C)(C)C)C1OC(n2ccc(=O)[nH]c2=O)C(OC(C)=O)C1OC(C)=O (stereo not given),4,7,.,.
CC1CCc2c(C(=O)NCc3ccccn3)csc2C1 (stereo not given),161*,65*,-1%,-40%
COC(=O)c1ccc(Oc2nc(NC(C)(C)C)nc(N3CCOCC3)n2)cc1,-12,8,.,-2%
Cc1cc(C(=O)COC(=O)c2ccc[nH]c2=O)c(C)n1C,17,9,6%,-3%
N=C1C(c2ccccc2)=C(O)CN1c1cccc2ccccc12,-15,-1,.,3%
Nc1cc(Cl)ccc1Oc1ccc(Cl)cc1,23,9,-28%,-18%
C/C(=N\Nc1cccc2cccnc12)c1ccc[nH]1,75*,40*,.,0%
Cc1cc(=O)oc2cc(OCC(=O)OCC(=O)Nc3c(C)n(C)n(-c4ccccc4)c3=O)ccc12,-4,-4,3%,3%
COc1cc(/C=N/NC(=O)c2ccc3c(c2)OCCO3)cc(Cl)c1O,17,23*,18%,1%
CC(=O)N1CCN(C(=S)Nc2ccc(SC(F)F)cc2)CC1,-13,1,.,-1%
CC(C)/C=C/C(=O)N1CCCC(N2CCN(c3ccccc3F)CC2)C1 (stereo not given),-7,-4,14%,8%
Cc1nc2sc(C(N)=O)c(N)c2c(C)c1CC(=O)c1ccccc1,92*,30*,.,-4%
CC(=O)SC1CC2=CC(=O)CC[C@]2(C)C2CC[C@@]3(C)[C@@H](CC[C@@]34CCC(=O)O4)C12 (stereo not given in full),.,.,-21%,.
Cc1nn(C)cc1/C=N\NC(=O)c1ccc2c(c1)c(C)c(C)n2Cc1ccccc1,-4,-1,19%,-1%
SMILES,Shiga toxin inh,CHX counter,NS1 function inh,SARS PLpro yeast
Brc1ccccc1-c1nnc(CSc2nnnn2-c2ccccc2)o1,54*,29*,-76%,-9%
CS(=O)(=O)CC(=O)Nc1ccc2nc3n(c(=O)c2c1)CCCCC3,6,-1,5%,1%
Cc1ccc(C)c(NC(=S)Nc2cccc3cnccc23)c1,-11,1,-3%,-2%
O=C(CN1C(=O)CSc2ccc(S(=O)(=O)N3CCCCC3)cc21)NCc1ccccc1,-7,-7,22%,-1%
COc1ccc(-n2nc(C(=O)NCCc3ccc(OC)c(OC)c3)c3c4ccccc4n(C)c3c2=O)cc1,-12,-4,.,.
O=C(NCC1CC1)NC(=O)c1c(F)cccc1Cl,28,15*,1%,0%
Cc1ccc2oc(Nc3nc(-c4ccccc4)cc(=O)[nH]3)nc2c1,3,11,.,0%
COc1ccc(C2(C)CC(C)(C)Nc3ccccc32)cc1 (stereo not given),.,0,-6%,-8%
Cc1ccc(NC(=S)NCc2ccc3c(c2)OCO3)cc1,6,7,-5%,?
Oc1ccc(-c2nccc(-c3ccc(F)cc3)n2)cc1,88*,81*,-5%,-8%
CCc1ccc(-c2nnn(CCC(=O)OC)n2)cc1,48,19*,4%,10%
Nc1nc(SCc2ccc(Br)cc2)n[nH]1,53*,27*,2%,-1%
CC(C)c1ccc(C(O)c2nc3ccccc3n2C)cc1 (stereo not given),22,9,-6%,-3%
COc1cc(C(=O)NCC(=O)OCc2cc(=O)oc3c(C)c(C)ccc23)cc(OC)c1OC,-2,7,.,-1%
COc1ccc(C(NC(C)=O)c2cc(Cl)c3cccnc3c2O)cc1OC (stereo not given),-1,-1,.,5%
Cc1cc(N/N=C/c2cccc(F)c2)nc(NCc2ccccc2)n1,65*,20*,-54%,0%
Fc1ccccc1NC(=S)Nc1cccc2cnccc12,-9,13,.,-2%
